{"source": "PubChem BioAssay (EPA / NIEHS)", "note": "Activity calls are given as the source filed them. Rule for the calls: active = hit-call score of the fitted dose curve at least 0.9, where 1 is the maximum; inactive = score below 0.9.", "data": [{"assay": "ATG_M_19_CIS: Attagene CIS-FACTORIAL HepG2 Assay for M19 Transcription Factor (Internal Marker) (AID 2282939)", "conditions": "HepG2 Attagene CIS-FACTORIAL M19 internal marker reporter; actives raise or lower the signal", "experimental": "ATG_CIS is a cell-based, multiplexed-readout assay that uses HepG2, a human liver cell line, with measurements taken at 24 hours after chemical dosing in a 24-well plate.ATG_M_19_CIS is one of 52 assay component(s) measured or calculated from the ATG_CIS assay. It is designed to make measurements of mRNA induction, a form of inducible reporter, as detected with fluorescence intensity signals by Reverse transcription polymerase chain reaction (RT-PCR) and Capillary electrophoresis technology.Data from the assay component ATG_M_19_CIS was analyzed into 1 assay endpoint. This assay endpoint, ATG_M_19_CIS, was analyzed with bidirectional fitting relative to DMSO as the negative control and baseline of activity. Using a type of inducible reporter, measures of mRNA for gain or loss-of-signal activity can be used to understand the background control at the transcription factor-level as they relate to the gene . Furthermore, this assay endpoint can be referred to as a secondary readout, because this assay has produced multiple assay endpoints where this one serves a background control function. To generalize the intended target to other relatable targets, this assay endpoint is annotated to the background measurement intended target family, where the subfamily is internal marker.\nHuman liver HepG2 cells are transiently transfected with multiple reporter transcription units (MRTUs) in 6-well plates using FuGene 6 reagent (Roche; 3 ml FuGene/1 mg DNA). The MRTU constructs are regulated by a cis-regulating element (promoter). […] A major difference between the CIS and TRANS system is that in CIS activities of endogenous TFs are measured, whereas the TRANS assay evaluates changes in activities of exogenous, chimeric NR-Gal4 proteins. […] At the end of 24 hour incubation, total RNA was isolated using TriZol reagent (Invitrogen). The isolated RNA is then reverse-transcribed using oligo(dT) primer and Mo-MLV reverse transcriptase (Invitrogen) with DNAse I (Ambion) treatment for 30 min. The one-tenth of the produced cDNA was amplified by PCR using Taq DNA polymerase (Invitrogen) and two reporter sequence-specific primers. The PCR products were fluorescently labeled by primer extension with 6-arboxyfluorescein (6-FAM) 5'-labeled reporter sequence-specific primer (2 min at 95 C, 20 s at 68 C and 10 min at 72 C) and these products were digested with 5U of HpaI (New England Biolabs) for 2h at 37 C. The fragments were purified using Qiaquick PCR columns (Qiagen), analyzed on an ABI 3130xL genetic analyzer (Applied Biosystems) with peak positions identified by using a set of X-rhodamine (ROX)-labeled MapMarker1000 molecular weight standards (BioVentures). The raw capillary electrophoresis data was processed using Attagraph software (Attagene).", "values": [{"smiles": "O=C(NCO)NCO", "outcome": "inactive"}, {"smiles": "BrCCBr", "outcome": "inactive"}, {"smiles": "O=C1C2(Cl)C3(Cl)C4(Cl)C(Cl)(Cl)C5(Cl)C3(Cl)C1(Cl)C5(Cl)C24Cl", "note": "(stereo not given)", "outcome": "inactive"}, {"smiles": "Cn1sc(Cl)cc1=O", "outcome": "inactive"}, {"smiles": "CC1(C)Cc2cccc(O)c2O1", "outcome": "inactive"}, {"smiles": "Cc1ccc(N)cc1Cl", "outcome": "inactive"}, {"smiles": "OCc1ccco1", "outcome": "inactive"}, {"smiles": "ClCc1ccccn1", "outcome": "inactive"}, {"smiles": "O=CC=O", "outcome": "inactive"}, {"smiles": "COP(=S)(OC)Oc1c(Cl)cc(C)cc1Cl", "outcome": "inactive"}, {"smiles": "O=C1CCCN1", "outcome": "inactive"}, {"smiles": "ClC1=C(Cl)[C@]2(Cl)[C@H]3[C@H]([C@H]4C=C[C@H]3C4)[C@@]1(Cl)C2(Cl)Cl", "outcome": "inactive"}, {"smiles": "Nc1ccc(Cl)cc1C(=O)c1ccccc1", "outcome": "inactive"}, {"smiles": "COc1cccc(C=O)c1", "outcome": "inactive"}, {"smiles": "CC(=[OH+])/C=C(/C)[O-].CC(=[OH+])/C=C(/C)[O-].CC(=[OH+])/C=C(/C)[O-].[Fe]", "outcome": "inactive"}, {"smiles": "O=[N+]([O-])c1ccc2c3c(cccc13)CC2", "outcome": "inactive"}, {"smiles": "Cc1ccccc1N", "outcome": "inactive"}, {"smiles": "CCc1ccccc1C", "outcome": "inactive"}, {"smiles": "CC(Br)C(=O)O", "note": "(stereo not given)", "outcome": "inactive"}, {"smiles": "Cl/C=C/Cl", "outcome": "inactive"}, {"smiles": "CCC1(c2ccc(N)cc2)CCC(=O)NC1=O", "note": "(stereo not given)", "outcome": "inactive"}, {"smiles": "O=C(O)Cc1ccccc1", "outcome": "inactive"}, {"smiles": "O=c1[nH]c(=O)[nH]c(=O)[nH]1", "outcome": "inactive"}, {"smiles": "O=[N+]([O-])c1c(Cl)c(Cl)cc(Cl)c1Cl", "outcome": "inactive"}, {"smiles": "C[C@]12CC[C@H](O)CC1=CC[C@@H]1[C@@H]2CC[C@]2(C)C(=O)CC[C@@H]12", "outcome": "inactive"}, {"smiles": "CN(C)P(=O)(N(C)C)N(C)C", "outcome": "inactive"}, {"smiles": "CCNc1nc(NC(C)(C)C)nc(SC)n1", "outcome": "inactive"}, {"smiles": "CCOC(=O)CP(=O)(OCC)OCC", "outcome": "inactive"}, {"smiles": "C=CCc1ccc(OC)cc1", "outcome": "inactive"}, {"smiles": "O=[N+]([O-])c1ccc(O)c([N+](=O)[O-])c1", "outcome": "inactive"}, {"smiles": "CC12CC1(C)C(=O)N(c1cc(Cl)cc(Cl)c1)C2=O", "note": "(stereo not given)", "outcome": "inactive"}, {"smiles": "Nc1cccc2ccccc12", "outcome": "inactive"}, {"smiles": "CCC(=O)C(CC(C)N(C)C)(c1ccccc1)c1ccccc1", "note": "(stereo not given)", "outcome": "inactive"}, {"smiles": "CC(=O)c1cc(C(C)(C)C)cc2c1CCC2(C)C", "outcome": "inactive"}, {"smiles": "CCc1ccccc1N", "outcome": "inactive"}, {"smiles": "ClC1(Cl)C2(Cl)C3(Cl)C4(Cl)C(Cl)(Cl)C5(Cl)C3(Cl)C1(Cl)C5(Cl)C24Cl", "note": "(stereo not given)", "outcome": "inactive"}, {"smiles": "COP(=S)(OC)Oc1ccc(S(=O)(=O)N(C)C)cc1", "outcome": "inactive"}, {"smiles": "CC(C)c1ccc(CO)cc1", "outcome": "inactive"}, {"smiles": "Oc1c(I)cc(I)cc1I", "outcome": "inactive"}, {"smiles": "O=C(Cl)c1ccc(Cl)cc1", "outcome": "inactive"}]}]}
